One assay relates to AAK1. The arrangement: species or system human, MV4-11 + K-562 + COLO205 + SK-N-BE2 + OVCAR-8. The settings on record: read-out: apparent Kd, n = 1.
Another assay relates to BMP2K. The arrangement: species or system human, MV4-11 + K-562 + COLO205 + SK-N-BE2 + OVCAR-8. To be noted: read-out: apparent Kd, n = 1.
The test system of a further assay is FLT3. Details: species or system human, MV4-11 + K-562 + COLO205 + SK-N-BE2 + OVCAR-8. To be noted: read-out: apparent Kd; compound concentrations: 100 nM and 1000 nM (sheet 'Samples'), CATDS: 0.17522141736576; n = 1.
The next assay relates to FLT4. The arrangement: species or system human, MV4-11 + K-562 + COLO205 + SK-N-BE2 + OVCAR-8. To be noted: read-out: apparent Kd, compound concentrations: 100 nM and 1000 nM (sheet 'Samples'), n = 1.
The next assay addresses Q6ZSR9 (human, UniProt Q6ZSR9). Details: species or system MV4-11 + K-562 + COLO205 + SK-N-BE2 + OVCAR-8. To be noted: read-out: apparent Kd, n = 1.
The next assay deals with RET. Details: species or system human, MV4-11 + K-562 + COLO205 + SK-N-BE2 + OVCAR-8. The settings on record: read-out: apparent Kd, compound concentrations: 100 nM and 1000 nM (sheet 'Samples'), n = 1.
Another assay relates to CLK1. The arrangement: species or system human, MV4-11 + K-562 + COLO205 + SK-N-BE2 + OVCAR-8. The settings on record: read-out: apparent Kd; compound concentrations:100 nM and 1000 nM (sheet 'Samples'); n = 1.
In the next assay the test system is CLK4. The arrangement: species or system human, MV4-11 + K-562 + COLO205 + SK-N-BE2 + OVCAR-8. The settings on record: read-out: apparent Kd; compound concentrations:100 nM and 1000 nM (sheet 'Samples'); n = 1.
The next assay relates to CSNK2A1;CSNK2A3. Details: species or system human, MV4-11 + K-562 + COLO205 + SK-N-BE2 + OVCAR-8. The settings on record: read-out: apparent Kd, n = 1.
The next assay has as its system CSNK2A2. Details: species or system human, MV4-11 + K-562 + COLO205 + SK-N-BE2 + OVCAR-8. To be noted: read-out: apparent Kd; compound concentrations:100 nM and 1000 nM (sheet 'Samples'); n = 1.
The test system of a further assay is GAK. Details: species or system human, MV4-11 + K-562 + COLO205 + SK-N-BE2 + OVCAR-8. The settings on record: read-out: apparent Kd, n = 1.
In the next assay the test system is MELK. The arrangement: species or system human, MV4-11 + K-562 + COLO205 + SK-N-BE2 + OVCAR-8. The settings on record: read-out: apparent Kd; compound concentrations:100 nM and 1000 nM (sheet 'Samples'); n = 1.
Another assay relates to GSK3A. The arrangement: species or system human, MV4-11 + K-562 + COLO205 + SK-N-BE2 + OVCAR-8. The settings on record: read-out: apparent Kd; compound concentrations: 100 nM and 1000 nM (sheet 'Samples'), CATDS: 2.9908240641474598E-2; n = 1.
The test system of another assay is GSK3B. The arrangement: species or system human, MV4-11 + K-562 + COLO205 + SK-N-BE2 + OVCAR-8. The settings on record: read-out: apparent Kd; compound concentrations: 100 nM and 1000 nM (sheet 'Samples'), CATDS: 2.52342080828949E-2; n = 1.
Another assay has as its system PAK4. Details: species or system human, MV4-11 + K-562 + COLO205 + SK-N-BE2 + OVCAR-8. To be noted: read-out: apparent Kd; compound concentrations: 100 nM and 1000 nM (sheet 'Samples'), CATDS: 2.19543905026186E-2; n = 1.
In another assay the test system is PKN1. Details: species or system human, MV4-11 + K-562 + COLO205 + SK-N-BE2 + OVCAR-8. The settings on record: read-out: apparent Kd; compound concentrations: 100 nM and 1000 nM (sheet 'Samples'), CATDS: 1.7045557740064301E-2; n = 1.
The subject of the next assay is SIK2. The arrangement: species or system human, MV4-11 + K-562 + COLO205 + SK-N-BE2 + OVCAR-8. To be noted: read-out: apparent Kd; compound concentrations: 100 nM and 1000 nM (sheet 'Samples'), CATDS: 2.40988460516664E-2; n = 1.
Setting [1] is: compound concentrations:100 nM and 1000 nM (sheet 'Samples').

Where two headings read alike, the source gives them in different places.

Q6ZSR9, sequence (Q6ZSR9 whole entry, looked up): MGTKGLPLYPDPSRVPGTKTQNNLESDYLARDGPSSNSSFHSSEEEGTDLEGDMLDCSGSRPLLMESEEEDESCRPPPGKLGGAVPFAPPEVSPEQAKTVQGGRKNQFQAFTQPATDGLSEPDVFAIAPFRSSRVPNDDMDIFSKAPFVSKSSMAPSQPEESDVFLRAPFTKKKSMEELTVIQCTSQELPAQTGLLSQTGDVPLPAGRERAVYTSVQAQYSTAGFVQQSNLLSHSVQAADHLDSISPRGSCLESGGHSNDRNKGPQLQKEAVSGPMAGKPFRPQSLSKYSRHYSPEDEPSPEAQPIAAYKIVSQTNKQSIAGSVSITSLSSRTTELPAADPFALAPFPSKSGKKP

Regarding `CN(c1ccc(NC(=O)NCCN2CCOCC2)cc1)c1ccnc(Nc2ccc(CS(C)(=O)=O)cc2)n1.Cl` [GW830365A], the potency estimated from few doses with AAK1 (compound concentrations: 100 nM and 1000 nM (sheet 'Samples'), CATDS: 5.9294254337115E-2) is 785 nM; with BMP2K (compound concentrations: 100 nM and 1000 nM (sheet 'Samples'), CATDS: 5.1935568412460401E-2), 1150 nM; in the assay with FLT3, 107 nM; with FLT4 (CATDS: 0.17294643484613401), 109 nM; with Q6ZSR9 (compound concentrations: 100 nM and 1000 nM (sheet 'Samples'), CATDS: 5.6296915490776901E-2) it was 904 nM; in the assay with RET (CATDS: 9.0906950139660506E-2) it was 308 nM.

Turning to `CN(C)CC(O)COc1ccc(Nc2nccc(-c3cnn4nc(N5CCOCC5)ccc34)n2)cc1` (stereo not shown) [GW767488X], the potency estimated from few doses with AAK1 (setting [1]) is 23.6 nM; in the assay on BMP2K (setting [1]) it was 180 nM; in the assay with CLK1 it was 54.1 nM; with CLK4, 34.2 nM; in the assay on CSNK2A1;CSNK2A3 (setting [1]), 105 nM; with CSNK2A2 it was 57.1 nM. Besides, the potency estimated from few doses with GAK (setting [1]) was 378 nM; with MELK, 1490 nM; with Q6ZSR9 (setting [1]), 29.6 nM.

In the case of `Cc1ccccc1-n1ncc(C(=O)c2ccccc2)c1N` [RO1151248-000], the potency estimated from few doses with AAK1 (compound concentrations: 100 nM and 1000 nM (sheet 'Samples'), CATDS: 2.38860019962077E-2) was 914 nM; in the assay on CSNK2A1;CSNK2A3 (compound concentrations: 100 nM and 1000 nM (sheet 'Samples'), CATDS: 1.72589051675766E-2) it was 2250 nM; with FLT4 (CATDS: 1.8880298651143101E-2), 1670 nM; with GAK (compound concentrations: 100 nM and 1000 nM (sheet 'Samples'), CATDS: 3.2430470905267197E-2), 506 nM; in the assay with GSK3A, 584 nM; in the assay with GSK3B, 813 nM. Also, the potency estimated from few doses in the assay on PAK4 was 1110 nM; with PKN1, 2350 nM; in the assay with Q6ZSR9 (compound concentrations: 100 nM and 1000 nM (sheet 'Samples'), CATDS: 2.32948628287949E-2), 967 nM; in the assay with RET (CATDS: 2.2142525707208802E-2) it was 1090 nM; in the assay on SIK2, 897 nM.

For `CS(=O)(=O)Nc1cccc(-c2ccc3c(NC(=O)C4CC4)n[nH]c3c2)c1` [SB-742864], the potency estimated from few doses with AAK1 (compound concentrations: 100 nM and 1000 nM (sheet 'Samples'), CATDS: 0.116591298752119) is 1410 nM; in the assay with BMP2K (compound concentrations: 100 nM and 1000 nM (sheet 'Samples'), CATDS: 0.11349645370011199), 1510 nM; with Q6ZSR9 (compound concentrations: 100 nM and 1000 nM (sheet 'Samples'), CATDS: 0.100041705724795), 2110 nM.

For `CCCc1cc(N2CCCN(C)CC2)nc2sc3c(N)ncnc3c12` [BI00604564], the potency estimated from few doses was 1990 nM with AAK1 (compound concentrations: 100 nM and 1000 nM (sheet 'Samples'), CATDS: 0.13729874027545599); 516 nM with GAK (compound concentrations: 100 nM and 1000 nM (sheet 'Samples'), CATDS: 0.27765104438225702); 1310 nM with Q6ZSR9 (compound concentrations: 100 nM and 1000 nM (sheet 'Samples'), CATDS: 0.16382983501134099).

Consider `COc1cc(Nc2nccc(N3CCC(NC(=O)c4cccc(NC(C)=O)c4)C3)n2)cc(OC)c1OC` (stereo not shown) [GSK1379754A], for which the potency estimated from few doses in the assay with AAK1 (compound concentrations: 100 nM and 1000 nM (sheet 'Samples'), CATDS: 0.175205708840038) is 410 nM; with Q6ZSR9 (compound concentrations: 100 nM and 1000 nM (sheet 'Samples'), CATDS: 0.171045295105965) it was 426 nM.

Regarding `CC(C)Nc1cc(-c2ccc3c(N)n[nH]c3c2)nc(N)n1` [GSK2221681A], the potency estimated from few doses was 149 nM with AAK1 (setting [1]); 947 nM in the assay with BMP2K (setting [1]); 1550 nM in the assay on CLK4; 1130 nM in the assay on MELK; 220 nM with Q6ZSR9 (setting [1]).

`NC(=O)c1cc(-c2ccccc2)cc2c(C3CCNCC3)c[nH]c12` [GSK301362A]: the potency estimated from few doses in the assay on AAK1 (setting [1]) is 1980 nM.
